What was measured:
Assay in all cases: DAPPL (digital affinity profiling via proximity ligation, sequencing); 10 mM Tris-HCl pH 7.5, 50 mM NaCl, 1 mM DTT, 4% glycerol, room temperature, 30 min; GST-TFs on glutathione beads, 16-mer random dsDNA library, 0.1% formaldehyde crosslink after washing; high values mean tight binding
[1] = molecular target: T1, FEV (Homo sapiens, UniProt Q99581 1-238); conditions: protein: recombinant; tags: N-terminal GST; dsDNA, one strand shown
T1 sequence: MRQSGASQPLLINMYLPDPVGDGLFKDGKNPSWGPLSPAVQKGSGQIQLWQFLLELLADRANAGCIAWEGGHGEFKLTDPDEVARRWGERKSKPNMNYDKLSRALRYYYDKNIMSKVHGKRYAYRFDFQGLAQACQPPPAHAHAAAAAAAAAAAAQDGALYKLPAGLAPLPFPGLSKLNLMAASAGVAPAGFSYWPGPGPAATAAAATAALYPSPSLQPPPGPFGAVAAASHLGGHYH
Outline: (§1)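 Sequencing on an Illumina NextSeq500 followed washing, crosslinking with 0.1% formaldehyde, proximity ligation (BsaI/T4 ligase, 1 h, 37 °C) and PCR amplification of pools that had been incubated for 30 min at room temperature with 200 nmole of a random double-stranded 16-mer DNA library in Tris/NaCl/DTT/glycerol buffer. Each pool held DNA-barcoded human transcription factors, expressed in yeast as GST fusions and captured on glutathione beads, plus a tag-only sample. Binding signal is a hexamer's read frequency for a factor divided by its frequency in the tag-only sample.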

[2] = molecular target: ETV5 (Homo sapiens, UniProt P41161 1-510); conditions: protein: recombinant; tags: N-terminal GST; dsDNA, one strand shown
Sequence of ETV5 (P41161 whole entry): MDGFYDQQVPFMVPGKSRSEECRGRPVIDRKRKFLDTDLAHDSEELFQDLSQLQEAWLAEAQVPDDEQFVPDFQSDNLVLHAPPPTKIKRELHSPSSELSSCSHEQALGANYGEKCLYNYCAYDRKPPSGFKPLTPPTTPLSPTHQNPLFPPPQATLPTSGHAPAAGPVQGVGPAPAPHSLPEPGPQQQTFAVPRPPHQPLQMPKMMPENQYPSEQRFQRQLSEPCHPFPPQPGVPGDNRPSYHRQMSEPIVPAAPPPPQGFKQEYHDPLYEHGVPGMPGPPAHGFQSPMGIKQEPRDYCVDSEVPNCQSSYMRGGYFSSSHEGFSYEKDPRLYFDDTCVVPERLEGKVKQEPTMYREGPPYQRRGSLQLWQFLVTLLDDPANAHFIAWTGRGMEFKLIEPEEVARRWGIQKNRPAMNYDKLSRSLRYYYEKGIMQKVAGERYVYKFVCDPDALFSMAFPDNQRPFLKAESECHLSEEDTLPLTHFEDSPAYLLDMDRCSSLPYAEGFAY
Outline: as §1

[3] = molecular target: HSF1 (Homo sapiens, UniProt Q00613 1-529); conditions: protein: recombinant; tags: N-terminal GST; chain copies: 3; dsDNA, one strand shown
Sequence of HSF1 (Q00613 whole entry): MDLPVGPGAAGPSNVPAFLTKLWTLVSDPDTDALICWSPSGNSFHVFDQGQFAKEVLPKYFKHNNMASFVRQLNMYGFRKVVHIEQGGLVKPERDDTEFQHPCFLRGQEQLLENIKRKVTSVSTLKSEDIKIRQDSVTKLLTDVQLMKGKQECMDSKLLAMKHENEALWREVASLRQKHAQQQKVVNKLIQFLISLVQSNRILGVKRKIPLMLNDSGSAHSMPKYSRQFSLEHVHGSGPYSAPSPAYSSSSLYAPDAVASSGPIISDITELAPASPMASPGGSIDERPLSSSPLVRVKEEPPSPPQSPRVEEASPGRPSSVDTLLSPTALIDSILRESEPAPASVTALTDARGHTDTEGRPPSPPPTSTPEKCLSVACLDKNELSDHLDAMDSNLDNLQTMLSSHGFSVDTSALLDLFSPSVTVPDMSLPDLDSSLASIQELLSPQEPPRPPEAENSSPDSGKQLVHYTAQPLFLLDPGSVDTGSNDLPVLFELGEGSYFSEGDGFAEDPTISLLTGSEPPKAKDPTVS
Outline: as §1

[4] = molecular target: T2, SPIC (Homo sapiens, UniProt Q8N5J4 1-248); conditions: protein: recombinant; tags: N-terminal GST; dsDNA, one strand shown
T2 sequence: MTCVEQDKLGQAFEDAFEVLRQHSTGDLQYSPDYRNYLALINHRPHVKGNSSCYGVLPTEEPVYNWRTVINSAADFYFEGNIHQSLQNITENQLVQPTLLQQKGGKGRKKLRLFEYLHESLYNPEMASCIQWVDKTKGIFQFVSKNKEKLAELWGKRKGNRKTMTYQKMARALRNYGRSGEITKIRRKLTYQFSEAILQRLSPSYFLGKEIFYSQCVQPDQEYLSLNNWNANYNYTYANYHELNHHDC
Outline: as §1

[5] = molecular target: ELF4 (Homo sapiens, UniProt Q99607 1-663); conditions: protein: recombinant; tags: N-terminal GST; dsDNA, one strand shown
Sequence of ELF4 (Q99607 whole entry): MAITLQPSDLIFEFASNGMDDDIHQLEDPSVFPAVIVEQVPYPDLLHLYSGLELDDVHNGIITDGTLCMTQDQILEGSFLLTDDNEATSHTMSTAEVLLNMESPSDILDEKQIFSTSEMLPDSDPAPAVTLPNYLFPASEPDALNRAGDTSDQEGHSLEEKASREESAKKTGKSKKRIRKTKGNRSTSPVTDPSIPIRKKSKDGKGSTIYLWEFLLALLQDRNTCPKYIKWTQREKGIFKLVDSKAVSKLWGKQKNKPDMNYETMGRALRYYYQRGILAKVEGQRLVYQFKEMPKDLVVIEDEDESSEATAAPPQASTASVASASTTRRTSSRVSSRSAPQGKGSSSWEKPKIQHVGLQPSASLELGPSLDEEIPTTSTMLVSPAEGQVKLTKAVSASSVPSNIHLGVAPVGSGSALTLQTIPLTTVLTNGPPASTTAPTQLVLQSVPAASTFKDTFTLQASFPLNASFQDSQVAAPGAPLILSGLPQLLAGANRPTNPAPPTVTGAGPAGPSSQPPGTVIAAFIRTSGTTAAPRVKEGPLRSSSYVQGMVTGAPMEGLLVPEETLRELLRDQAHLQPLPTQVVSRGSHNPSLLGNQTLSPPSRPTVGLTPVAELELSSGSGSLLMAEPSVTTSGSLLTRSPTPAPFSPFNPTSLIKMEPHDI
Outline: as §1

[6] = molecular target: T3, ELK4 (Homo sapiens, UniProt P28324-2 1-405); conditions: protein: recombinant; tags: N-terminal GST; dsDNA, one strand shown
T3 sequence: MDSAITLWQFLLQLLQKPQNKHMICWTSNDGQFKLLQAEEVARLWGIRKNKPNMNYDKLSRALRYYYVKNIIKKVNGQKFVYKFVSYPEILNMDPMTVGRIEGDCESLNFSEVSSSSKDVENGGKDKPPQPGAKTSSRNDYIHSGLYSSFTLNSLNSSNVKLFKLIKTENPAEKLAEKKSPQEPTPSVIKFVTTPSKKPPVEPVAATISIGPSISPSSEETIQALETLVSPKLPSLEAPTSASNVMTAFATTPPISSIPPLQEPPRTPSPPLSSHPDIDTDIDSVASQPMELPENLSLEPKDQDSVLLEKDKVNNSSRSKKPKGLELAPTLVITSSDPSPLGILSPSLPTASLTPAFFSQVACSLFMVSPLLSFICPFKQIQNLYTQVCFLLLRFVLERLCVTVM
Outline: as §1

[7] = molecular target: T4, ETV2 (Homo sapiens, UniProt O00321 1-342); conditions: protein: recombinant; tags: N-terminal GST; dsDNA, one strand shown
T4 sequence: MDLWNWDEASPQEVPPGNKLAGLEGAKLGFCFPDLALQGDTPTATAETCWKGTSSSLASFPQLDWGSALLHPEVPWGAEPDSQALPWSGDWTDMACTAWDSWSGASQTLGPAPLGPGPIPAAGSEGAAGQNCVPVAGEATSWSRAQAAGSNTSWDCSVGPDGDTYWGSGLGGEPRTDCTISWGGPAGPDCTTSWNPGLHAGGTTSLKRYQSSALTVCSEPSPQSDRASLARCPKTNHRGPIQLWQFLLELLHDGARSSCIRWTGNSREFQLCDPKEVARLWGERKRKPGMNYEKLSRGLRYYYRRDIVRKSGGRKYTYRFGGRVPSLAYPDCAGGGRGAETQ
Outline: as §1

[8] = molecular target: T5, ELF3 (Homo sapiens, UniProt P78545 1-371); conditions: protein: recombinant; tags: N-terminal GST; dsDNA, one strand shown
T5 sequence: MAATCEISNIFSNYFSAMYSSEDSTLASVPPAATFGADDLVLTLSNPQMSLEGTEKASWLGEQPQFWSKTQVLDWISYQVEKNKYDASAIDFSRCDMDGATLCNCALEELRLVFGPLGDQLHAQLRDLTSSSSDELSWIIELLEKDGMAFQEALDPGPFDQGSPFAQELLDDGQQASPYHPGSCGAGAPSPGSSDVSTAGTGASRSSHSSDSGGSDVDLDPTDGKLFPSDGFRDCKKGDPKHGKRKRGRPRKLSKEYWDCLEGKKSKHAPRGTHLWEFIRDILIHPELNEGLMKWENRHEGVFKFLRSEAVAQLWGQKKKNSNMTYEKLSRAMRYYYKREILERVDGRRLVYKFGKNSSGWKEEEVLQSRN
Outline: as §1

[9] = molecular target: CRX (Homo sapiens, UniProt O43186 1-299); conditions: protein: recombinant; tags: N-terminal GST; dsDNA, one strand shown
Sequence of CRX (O43186 whole entry): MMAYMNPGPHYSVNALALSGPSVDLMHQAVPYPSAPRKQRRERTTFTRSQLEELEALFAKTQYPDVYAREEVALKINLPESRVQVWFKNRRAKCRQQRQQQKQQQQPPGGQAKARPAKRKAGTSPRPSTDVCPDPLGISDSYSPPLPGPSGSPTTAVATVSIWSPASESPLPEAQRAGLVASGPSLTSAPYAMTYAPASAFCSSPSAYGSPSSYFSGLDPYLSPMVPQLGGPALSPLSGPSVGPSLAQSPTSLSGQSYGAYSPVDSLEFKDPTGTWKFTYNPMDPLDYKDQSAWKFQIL
Outline: as §1

[10] = molecular target: ETV1 (Homo sapiens, UniProt P50549 1-477); conditions: protein: recombinant; tags: N-terminal GST; dsDNA, one strand shown
Sequence of ETV1 (P50549 whole entry): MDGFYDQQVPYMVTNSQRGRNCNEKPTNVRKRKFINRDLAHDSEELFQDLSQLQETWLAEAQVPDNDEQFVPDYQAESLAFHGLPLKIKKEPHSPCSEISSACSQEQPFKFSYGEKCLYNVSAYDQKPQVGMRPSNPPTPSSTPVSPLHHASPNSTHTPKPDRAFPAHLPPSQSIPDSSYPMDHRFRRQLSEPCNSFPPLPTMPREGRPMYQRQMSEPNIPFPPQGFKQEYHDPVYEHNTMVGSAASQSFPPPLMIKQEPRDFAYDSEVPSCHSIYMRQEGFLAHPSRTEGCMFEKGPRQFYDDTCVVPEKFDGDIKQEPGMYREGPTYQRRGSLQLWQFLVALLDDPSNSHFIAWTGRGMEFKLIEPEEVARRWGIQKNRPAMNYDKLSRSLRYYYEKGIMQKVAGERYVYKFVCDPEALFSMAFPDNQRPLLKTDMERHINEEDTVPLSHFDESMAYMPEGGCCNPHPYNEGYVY
Outline: as §1

[11] = molecular target: T6, ERF (Homo sapiens, UniProt P50548 1-548); conditions: protein: recombinant; tags: N-terminal GST; dsDNA, one strand shown
T6 sequence: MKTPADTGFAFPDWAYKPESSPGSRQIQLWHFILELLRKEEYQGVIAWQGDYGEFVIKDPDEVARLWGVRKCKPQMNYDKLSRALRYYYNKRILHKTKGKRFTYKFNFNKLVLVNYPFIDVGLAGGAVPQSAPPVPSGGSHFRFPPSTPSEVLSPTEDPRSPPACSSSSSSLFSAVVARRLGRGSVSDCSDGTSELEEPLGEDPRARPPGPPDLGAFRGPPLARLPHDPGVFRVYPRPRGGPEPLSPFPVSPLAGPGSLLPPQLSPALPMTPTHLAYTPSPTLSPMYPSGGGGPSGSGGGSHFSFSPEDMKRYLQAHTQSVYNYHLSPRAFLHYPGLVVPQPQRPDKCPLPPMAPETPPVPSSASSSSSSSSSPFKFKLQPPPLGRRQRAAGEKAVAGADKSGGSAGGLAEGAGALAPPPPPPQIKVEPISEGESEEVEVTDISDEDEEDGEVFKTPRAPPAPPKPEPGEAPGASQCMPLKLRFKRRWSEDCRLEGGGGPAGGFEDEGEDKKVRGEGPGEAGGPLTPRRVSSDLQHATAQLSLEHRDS
Outline: as §1

[12] = molecular target: T7, ETV3L (Homo sapiens, UniProt Q6ZN32 1-361); conditions: protein: recombinant; tags: N-terminal GST; dsDNA, one strand shown
T7 sequence: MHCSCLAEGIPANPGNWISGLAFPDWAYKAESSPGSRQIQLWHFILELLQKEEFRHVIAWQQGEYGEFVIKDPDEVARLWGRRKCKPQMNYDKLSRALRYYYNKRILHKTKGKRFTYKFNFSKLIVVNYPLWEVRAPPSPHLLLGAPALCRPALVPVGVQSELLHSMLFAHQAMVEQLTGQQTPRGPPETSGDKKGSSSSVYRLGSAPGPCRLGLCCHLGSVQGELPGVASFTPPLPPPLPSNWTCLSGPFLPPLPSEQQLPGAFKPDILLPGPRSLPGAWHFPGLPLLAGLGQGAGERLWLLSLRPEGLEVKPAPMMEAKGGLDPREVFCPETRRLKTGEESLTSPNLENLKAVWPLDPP
Outline: as §1

[13] = molecular target: T8, ETS2 (Homo sapiens, UniProt P15036 1-469); conditions: protein: recombinant; tags: N-terminal GST; dsDNA, one strand shown
T8 sequence: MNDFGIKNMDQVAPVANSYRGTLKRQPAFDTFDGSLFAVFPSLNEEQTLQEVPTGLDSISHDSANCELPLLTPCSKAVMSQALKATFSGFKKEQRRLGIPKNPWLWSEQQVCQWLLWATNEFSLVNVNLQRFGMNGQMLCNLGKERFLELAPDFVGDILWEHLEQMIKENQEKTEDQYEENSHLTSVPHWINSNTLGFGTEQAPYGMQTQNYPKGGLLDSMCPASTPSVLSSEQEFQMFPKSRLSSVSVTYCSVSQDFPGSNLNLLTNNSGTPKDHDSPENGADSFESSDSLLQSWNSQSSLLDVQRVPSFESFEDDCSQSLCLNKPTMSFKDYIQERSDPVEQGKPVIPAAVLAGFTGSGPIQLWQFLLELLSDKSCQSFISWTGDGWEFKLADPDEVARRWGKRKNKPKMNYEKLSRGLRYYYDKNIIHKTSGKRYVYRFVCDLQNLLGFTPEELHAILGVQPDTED
Outline: as §1

[14] = molecular target: T9, SPDEF (Homo sapiens, UniProt O95238 1-335); conditions: protein: recombinant; tags: N-terminal GST; dsDNA, one strand shown
T9 sequence: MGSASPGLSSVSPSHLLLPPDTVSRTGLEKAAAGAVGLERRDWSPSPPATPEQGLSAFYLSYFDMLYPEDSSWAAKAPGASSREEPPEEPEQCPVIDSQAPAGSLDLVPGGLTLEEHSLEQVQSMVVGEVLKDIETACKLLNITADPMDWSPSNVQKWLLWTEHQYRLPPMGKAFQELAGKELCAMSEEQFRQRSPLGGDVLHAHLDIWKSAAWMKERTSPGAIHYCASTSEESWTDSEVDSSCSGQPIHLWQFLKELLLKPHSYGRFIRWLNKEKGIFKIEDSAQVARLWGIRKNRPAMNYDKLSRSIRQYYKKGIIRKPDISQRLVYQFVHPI
Outline: as §1

[15] = molecular target: T10, ETV7 (Homo sapiens, UniProt Q9Y603 1-341); conditions: protein: recombinant; tags: N-terminal GST; dsDNA, one strand shown
T10 sequence: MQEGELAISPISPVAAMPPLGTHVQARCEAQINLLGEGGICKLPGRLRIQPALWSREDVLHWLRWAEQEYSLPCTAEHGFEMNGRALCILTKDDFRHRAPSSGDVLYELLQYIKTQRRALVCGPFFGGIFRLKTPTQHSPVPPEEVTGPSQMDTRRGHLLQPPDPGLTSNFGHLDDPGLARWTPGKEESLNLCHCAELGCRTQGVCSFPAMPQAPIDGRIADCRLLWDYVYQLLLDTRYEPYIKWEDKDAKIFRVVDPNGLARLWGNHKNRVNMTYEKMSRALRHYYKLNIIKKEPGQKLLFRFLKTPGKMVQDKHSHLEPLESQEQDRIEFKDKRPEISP
Outline: as §1

[16] = molecular target: T11, ELF5 (Homo sapiens, UniProt Q9UKW6-2 1-255); conditions: protein: recombinant; tags: N-terminal GST; dsDNA, one strand shown
T11 sequence: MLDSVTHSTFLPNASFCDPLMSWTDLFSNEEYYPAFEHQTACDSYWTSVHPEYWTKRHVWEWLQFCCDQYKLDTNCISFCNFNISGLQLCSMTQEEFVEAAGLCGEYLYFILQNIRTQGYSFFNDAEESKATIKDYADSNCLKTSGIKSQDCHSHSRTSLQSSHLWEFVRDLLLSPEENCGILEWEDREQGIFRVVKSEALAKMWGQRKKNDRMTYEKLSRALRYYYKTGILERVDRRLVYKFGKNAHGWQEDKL
Outline: as §1

[17] = molecular target: T12, ETV3 (Homo sapiens, UniProt P41162-2 1-143); conditions: protein: recombinant; tags: N-terminal GST; dsDNA, one strand shown
T12 sequence: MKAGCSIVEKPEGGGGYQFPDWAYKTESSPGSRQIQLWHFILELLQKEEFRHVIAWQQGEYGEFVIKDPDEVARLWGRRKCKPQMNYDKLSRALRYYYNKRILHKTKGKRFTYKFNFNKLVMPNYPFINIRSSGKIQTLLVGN
Outline: as §1

[18] = molecular target: ETV6 (Homo sapiens, UniProt P41212 1-452); conditions: protein: recombinant; tags: N-terminal GST; dsDNA, one strand shown
Sequence of ETV6 (P41212 whole entry): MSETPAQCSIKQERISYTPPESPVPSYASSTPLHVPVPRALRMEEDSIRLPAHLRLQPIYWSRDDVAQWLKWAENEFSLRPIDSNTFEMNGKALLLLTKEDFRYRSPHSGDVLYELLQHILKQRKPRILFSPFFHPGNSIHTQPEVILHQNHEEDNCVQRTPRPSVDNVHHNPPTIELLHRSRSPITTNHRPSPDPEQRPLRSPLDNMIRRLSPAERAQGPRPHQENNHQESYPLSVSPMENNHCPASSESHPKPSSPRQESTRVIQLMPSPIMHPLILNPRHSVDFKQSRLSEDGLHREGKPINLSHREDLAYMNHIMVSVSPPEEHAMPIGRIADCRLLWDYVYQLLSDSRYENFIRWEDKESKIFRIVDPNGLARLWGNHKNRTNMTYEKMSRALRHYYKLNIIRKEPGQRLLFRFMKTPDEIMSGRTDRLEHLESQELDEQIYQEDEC
Outline: as §1

Sequence: ACTCCT
- binding signal [1]: 1.47 fold enrichment (6-mer frequency, TF over GST control)
- binding signal [2]: 1.38 fold enrichment (6-mer frequency, TF over GST control)
- binding signal [3]: 1.36 fold enrichment (6-mer frequency, TF over GST control)
- binding signal [4]: 1.54 fold enrichment (6-mer frequency, TF over GST control)
- binding signal [5]: 1.59 fold enrichment (6-mer frequency, TF over GST control)
- binding signal [6]: 1.54 fold enrichment (6-mer frequency, TF over GST control)
- binding signal [7]: 1.38 fold enrichment (6-mer frequency, TF over GST control)
- binding signal [8]: 1.3 fold enrichment (6-mer frequency, TF over GST control)
- binding signal [9]: 1.32 fold enrichment (6-mer frequency, TF over GST control)
- binding signal [10]: 1.41 fold enrichment (6-mer frequency, TF over GST control)
- binding signal [11]: 1.45 fold enrichment (6-mer frequency, TF over GST control)
- binding signal [12]: 1.54 fold enrichment (6-mer frequency, TF over GST control)
- binding signal [13]: 1.52 fold enrichment (6-mer frequency, TF over GST control)
- binding signal [14]: 1.42 fold enrichment (6-mer frequency, TF over GST control)
- binding signal [15]: 1.52 fold enrichment (6-mer frequency, TF over GST control)
- binding signal [16]: 1.42 fold enrichment (6-mer frequency, TF over GST control)
- binding signal [17]: 1.43 fold enrichment (6-mer frequency, TF over GST control)
- binding signal [18]: 1.42 fold enrichment (6-mer frequency, TF over GST control)
